Test results as given in PubChem BioAssay AID686978 (National Center for Advancing Translational Sciences (NCATS), 2013).
In all, about 420,000 compounds went through this assay and about 64,000 (15%) were called active. Another 27% or so got no clear call; they are omitted. A selection follows. Values without a mark were called inactive. The call rests on the fitted dose curve; in most records, active means well fitted inhibition curve with a large enough effect; inconclusive means small, poorly fitted or top-dose-only effect; inactive means flat fitted curve, though single readings scatter.

test: qHTS for Inhibitors of human tyrosyl-DNA phosphodiesterase 1 (TDP1): qHTS in cells in absence of CPT; details: DT40 Tdp1-/- hTDP1 cells, no CPT, ATP luminescence, 48 h; activity change, negative = growth inhibition: at 46.2 µM (top of the series); further: nearly all actives have a fitted effect of over 55% in size
Outline: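 Chicken DT40 Tdp1-/- cells stably complemented with human TDP1 were seeded at 400 cells/well with DMSO in place of 20 nM camptothecin. After compound pinning, cells grew at least 48 hr at 37 °C; viability read by CellTiter-Glo luminescence.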
On the % scale 0 is the no-effect control and ±100 the full control effect; potency means the concentration at half of the fitted maximal effect.

| SMILES | activity change, negative = growth inhibition | Potency |
| --- | --- | --- |
| CC(=O)Nc1ccc(S(=O)(=O)N2CCSCC2)cc1 | -22.9% | – |
| O=C1Nc2c(Br)cc(Br)cc2C1(O)N1CCOCC1 (stereo unspecified) | – | 3.66 µM (active) |
| CCOC(=O)Nc1ccc2c(c1)N(C(=O)CCCl)c1ccccc1[S@]2=O | – | 3.66 µM (active) |
| CCCOc1ccc(NC(=O)CC2C(=O)N(c3ccccc3)C(=O)N2Cc2ccco2)cc1 (stereo unspecified) | – | 20.6 µM (active) |
| COC(=O)c1noc(C)c1-c1ccnn1C(=O)c1ccc(Cl)cc1 | 3.11% | – |
| Cc1nc2nc(C)c(NS(=O)(=O)c3ccc(C(C)(C)C)cc3)c(=O)n2[nH]1 | -14.5% | – |
| COCCN(CCOC)S(=O)(=O)c1ccc(C(=O)Nc2nc3c(s2)CCc2ccccc2-3)cc1 | – | 13 µM (active) |
| Cc1cccc(N2CCN(C(c3ccccc3)c3nnnn3CC3CCCO3)CC2)c1C (stereo unspecified) | – | 11.6 µM (active) |
| Cc1ccc(NC(=O)c2cc3cc(C)ccc3n2C)cc1 | -21.4% | – |
| C=CCN1C(=O)C2(OCCCO2)c2cccc(Cl)c21 | 10.2% | – |
| CCc1nnc(NS(=O)(=O)c2ccc(NC(=S)NC(=O)c3cccs3)cc2)s1 | -17.6% | – |
| O=C(O)C1CCCN1C1=NS(=O)(=O)c2ccccc21 (stereo unspecified) | 18.4% | – |
| O=c1c2cc([N+](=O)[O-])ccc2nc2n1CCC2 | -13.8% | – |
| COc1ccc(-c2nn(-c3ccccc3)cc2/C=N/Nc2ccccn2)cc1OC | – | 5.8 µM (active) |
| CC(=O)Nc1cc(C(=O)NCc2ccc(F)cc2)ccc1Sc1ccc(F)cc1 | -96.8% | – |
| O=C(O)c1ccc(/C=N/NC(=S)NCc2ccccc2)cc1 | 3.93% | – |
| CN(C)C(CNC(=O)c1ccc(OCc2cn3ccccc3n2)cc1)c1ccco1 (stereo unspecified) | -1.5% | – |
| CCc1ccc(NC(=O)Cn2c(=O)n(CCC(=O)NCc3ccc4c(c3)OCO4)c(=O)c3ccccc32)cc1 | – | 9.2 µM (active) |
| CCOc1ccc(CCNC(=O)COC(=O)c2ccc(F)c(S(=O)(=O)N3CCOCC3)c2)cc1OCC | -6.84% | – |
| O=C(NCCN1CCOCC1)c1cc(-c2cccs2)nc2ccccc12 | -17.6% | – |
| COc1ccc(N2CCC(N3CCN(C)C(CCO)C3)CC2)cc1 (stereo unspecified) | 25.1% | – |
| CCCCN(CCCC)CCNC(=O)CN1C(=O)COc2ccc(S(=O)(=O)N3CCOCC3)cc21 | -17.6% | – |
| CCCCc1ccc(S(=O)(=O)NC(=O)C2(C)CCN2C(=O)c2c(C)noc2C)cc1 (stereo unspecified) | -11.2% | – |
| COc1cccc(-n2c(Cc3cc(=O)[nH]c(=O)[nH]3)nnc2SCC(=O)Nc2ccccc2)c1 | 0.566% | – |
| COc1ccc(Nc2cc(=O)oc3ccccc23)cc1 | – | 4.11 µM (active) |
| CC(C)CC(=O)N1CCN(Cc2ccccc2Br)CC1 | -0.0212% | – |

| SMILES | activity change, negative = growth inhibition | Potency |
| --- | --- | --- |
| C=CC1C(OC2OC(CO)C(O)C(O)C2O)OC=C(C(=O)OC)C1CC1CC(=O)CC(CC(=O)CCc2ccc(O)cc2)O1 (stereo unspecified) | -16.7% | – |
| Cc1noc(C)c1-c1nc(Nc2ccccc2)c2ccccc2n1 | 0.567% | – |
| O=C(CCl)N(Cc1cccc([N+](=O)[O-])c1)c1cccc(Cl)c1 | – | 4.11 µM (active) |
| NC(=O)NC(=O)C(OC(=O)CCNS(=O)(=O)c1ccccc1)c1ccccc1 (stereo unspecified) | 2.11% | – |
| O=C(N=C1SC2CS(=O)(=O)CC2N1c1ccccc1)c1ccccc1 (stereo unspecified) | -18.2% | – |
| CC(C)Nc1nnc(SCC(=O)c2c[nH]c3ccccc23)s1 | -28.5% | – |
| Cc1cccc(NC(=O)Cn2c(=O)n(CCC(C)C)c(=O)c3cccnc32)c1 | -23.8% | – |
| CC[C@]12c3[nH]c4cc(CCC(=O)N(C)C)ccc4c3CCN1C(=O)[C@@H](CC(=O)NCc1ccco1)C[C@@H]2C(=O)N1CCN(C(=O)c2ccco2)CC1 | -10.2% | – |
| COc1ccc(C(=O)NCc2ccccc2C)cc1S(=O)(=O)NC1CCCC1 | -4.01% | – |
| COc1ccc(S(=O)(=O)N(C)CC(=O)N2CCCC2)cc1Cl | -25.7% | – |
| CCOc1cc(NC(=O)c2ccco2)c(OCC)cc1NC(=O)COc1ccccc1 | – | 4.61 µM (active) |
| CC(=O)NC1=NN(C(C)=O)C(C)(CCS(=O)(=O)c2ccc(Cl)c(Cl)c2)S1 (stereo unspecified) | -7.08% | – |
| O=C(CCS(=O)(=O)c1ccccc1)NC1CCCC1 | 22% | – |
| CN(C)/C=C/C(=O)c1cnc2sccn2c1=O | 1.42% | – |
| CCn1c(C(C)NC(=O)c2ccc(C)cc2)n[nH]c1=S (stereo unspecified) | -9.48% | – |
| O=c1onc(-c2c(F)cccc2F)n1-c1ccccc1Cl | 16.1% | – |
| COCC(=O)N(C)C[C@H]1Oc2cc(Br)ccc2S(=O)(=O)N([C@H](C)CO)C[C@H]1C | -22.5% | – |
| CS(=O)(=O)Nc1cccc(-c2cncnc2Nc2ccccc2)c1 | -2.18% | – |
| Cc1ccc(-c2csc(SCC(=O)Nc3cc(C)on3)n2)cc1 | -27.8% | – |
| O=C(Nc1ccccc1N1CCCCC1)c1cccc(F)c1 | -14.5% | – |
| COc1ccccc1N(CC(=O)N1CCCCC1)S(=O)(=O)c1ccccc1 | -24.2% | – |
| Cc1cc(C(C)(C)C)n2nc(C)c(-c3ccccc3)c2n1 | -10.7% | – |
| Cc1nn(CC(=O)Nc2ccc3c(c2)OCO3)c(C)c1[N+](=O)[O-] | -10.4% | – |
| C/C(=N\NC(=O)c1nc(C)cc(C)n1)c1ccccc1 | -13.8% | – |
| Cc1ccc(NC(=O)CS(=O)CC(=O)N(c2ccccc2)C(C)C(=O)NC2CCCC2)cc1 (stereo unspecified) | -18.9% | – |
